# Assay outcomes: PubChem BioAssay, National Center for Advancing Translational Sciences (NCATS)
# VACV Venus inh: vaccinia inhibition (Venus reporter) | Vaccinia virus Venus reporter expression, fluorescence | Potency, µM (titrated, usually from 36.5 µM), usual class: inhibitors | 330,000 tested, 0.46% active; calls by dose curve; tested in A549 cells; also: nearly all actives have a fitted effect of over 30% in size
# HCV inhibitor: HCV inhibition; 340,000 tested, 3.4% active; Potency, µM (highest dose often 41.8 µM), usual class: inhibitors; Huh7.5.1 HCVcc-Cre infection, luciferase reporter, 44 h; active = well fitted inhibition curve with a large enough effect; inconclusive = small, poorly fitted or top-dose-only effect, or another doubt; inactive = no such curve, though single readings can be large or run the other way
#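 Infectious HCV cell culture screen: compound-treated cells (1,000/well, pre-plated 4 h) are infected with HCVcc-Cre at roughly 0.5 moi and grown 44 h. Infection is quantified by luciferase signal after 15 min substrate incubation at room temperature.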
# Vaccinia mCherry: inhibitors of vaccinia virus infection (mCherry reporter signal) | Vaccinia virus mCherry reporter infection, fluorescence | Potency, µM (highest dose often 36.5 µM), actives largely listed as inhibitors | 310,000 tested, 0.63% active; calls by dose curve; tested in A549 cells; also: nearly all actives have a fitted effect of over 35% in size
# A number is an active result; 0 = inactive; ? = inconclusive; - = no result shown; ! = not active in a repeat; [ ] = another dose, or the depositor's remark. An excerpt weighted towards active compounds, which were near 3.3% of everything screened.
SMILES,VACV Venus inh,HCV inhibitor,Vaccinia mCherry
Cc1ccccc1NC(=O)c1sc2nc3n(c(=O)c2c1C)N=C(c1ccccc1)CS3,0,-,0
Cc1cc2c3c([nH]c2cc1S(=O)(=O)N1CCC2(CC1)OCCO2)CCCC3=O,-,22µM,-
O=C(NCCN1CCNC1=O)c1ccc2sc([C@@H]3O[C@H](CO)[C@H](O)[C@H](O)[C@H]3O)nc2c1,0,-,0
CN(C)c1ccc(/C=C2\C=Cc3cc([N+](=O)[O-])ccc32)cc1,0,-,0
COc1ccc(NC(=O)c2c(C(=O)Nc3ccccc3)sc3nc(C)cc(=O)n23)cc1,0,-,0
Cc1ccc(C)c(NC(=O)c2nc(-c3ccccc3)n(-c3ccccc3)n2)c1,-,0,-
CC(C)C[C@H]1CNC(=S)N1C[C@H]1CCCN1C[C@H](Cc1ccc(O)cc1)N1C[C@H](Cc2ccccc2)N(CCc2ccccc2)C1=S,0,-,0
Cc1ccc(NC(=O)CN2CCCC2c2cccs2)cc1S(=O)(=O)N1CCCCC1 (stereo not drawn),-,7.94µM,-
CCN1C[C@@H]2[C@@H]3C(=O)N(Cc4ccccc4)C(=O)[C@@H]3[C@](C)(C(=O)OC)N2C1=NC1CCCCC1,0,?,0
CC(=O)N1CCN(c2nc3ccc(Br)cc3s2)CC1,-,0,-
CC1CCCN(C(=O)CNC(=O)c2ccco2)C1 (stereo not drawn),-,0,-
C=CCC[C@H](Cc1ccc(F)cc1)C(=O)OC[C@H](Cc1c[nH]c2ccccc12)NC(=O)[C@H](CC=C)CC(=O)N(CCO)Cc1ccccc1,22µM,?,?
CC1(C(=O)O)CCC(C(=O)Nc2cccc(F)c2)C1(C)C (stereo not drawn),0,0,0
COc1ccc(NS(=O)(=O)c2ccc3c(c2)OCCO3)cc1OC,0,6.3µM,0
O=C(CNC(=O)c1ccccc1Cl)N/N=C/c1ccc([N+](=O)[O-])s1,?,13µM,?
Cc1cccc(OCCCN2CCCCCC2)c1,0,31.6µM,0
COC(=O)c1cccc(C(=O)N2CCc3c(cnc(C)c3CNC(=O)/C=C/c3cccs3)C2)c1,0,-,0
O=c1c(Cl)c(Cl)cnn1Cc1nnc(-c2ccc(Cl)cc2)o1,?,10µM,?
CN(C(=O)COC(=O)c1ccccc1OCC(=O)Nc1ccc(Br)cc1)c1ccccc1,0,-,0
COc1cccc(-n2cc(CN(C)Cc3nc(Cc4cccc(F)c4)no3)cn2)c1,0,0,0
O=C(COC(=O)c1ccccc1[N+](=O)[O-])c1ccc2c(c1)OCO2,0,0,0
CCOC(=O)c1c(C)[nH]c(C(=O)OCC(=O)NCc2ccc(OC)c(OC)c2)c1C,0,10µM,0
O=C(N/N=C/c1ccc(OCc2ccc(F)cc2)cc1)c1ccccc1,0,0,?
COc1cc(/C=C/C(=O)N2CCN(C(=O)/C=C/c3cc(OC)c(OC)c(OC)c3)CC2)cc(OC)c1OC,0,0,0
NC(=O)COc1ccccc1C(=O)Nc1ccccc1,0,-,0
SMILES,VACV Venus inh,HCV inhibitor,Vaccinia mCherry
COc1cccc2c1C(=O)c1c(O)c3c(c(O)c1C2=O)C[C@@](O)(C(=O)CO)C[C@@H]3O[C@H]1C[C@H](N)[C@H](O)[C@H](C)O1,0,0[8.37 µM],0
Cc1ccc(OCc2nc3ccccc3n2CCOc2ccc(Cl)cc2)cc1,0,-,0
Fc1cccc(Cc2c(C3CCCCC3)nc3ccc(Br)cn23)c1,0,-,0
CC(C)[C@H]1COCCS(=O)(=O)N1Cc1ccccc1-c1cccc2c1oc1ccccc12,0,13µM,?
O=[N+]([O-])c1cc(C(F)(F)F)ccc1N1CCCC(O)C1 (stereo not drawn),0,0,0
CCOC(=O)c1nc(Nc2cc(Cl)ccc2OC)c2ccccc2n1,-,13µM,-
Cc1ccc2nc(NC(=O)c3cccc(-c4cc5ccccc5oc4=O)c3)sc2c1,0,8.9µM,0
CCOc1ccccc1NC(=O)C1CCCN1S(=O)(=O)c1ccc2nc(-c3ccccc3)[nH]c2c1 (stereo not drawn),0,-,0
Cc1cc(Cl)ccc1OCCCC(=O)NNC(=O)c1ccncc1,-,0,-
Cc1ccc(C)c(/C=C/C(=O)c2ccccc(=O)c2O)c1,?,?,14µM
COc1cccc(Cn2cccc(NC(=O)Nc3cccc(C#N)c3)c2=O)c1,0,?,0
Nc1cc(-c2ccc(Br)cc2)nn1S(=O)(=O)c1ccccc1,0,0,0
CCS(=O)(=O)c1ncc(Cl)c(C(=O)Nc2ccc(S(=O)(=O)N3CCCC(C)C3)cc2)n1 (stereo not drawn),?,12.6µM,?
Cc1cc(Cl)c(S(N)(=O)=O)cc1OCC(=O)NC1CCCCC1,0,0,0
Cc1c(N=Nc2c(-c3ccc([N+](=O)[O-])cc3)[nH]n(C(N)=S)c2=O)cccc1[N+](=O)[O-],0,8.9µM,?
O=C(Nc1c(-c2ccc(F)cc2)nc2ccccn12)c1ccccc1F,0,-,0
Cc1nn(Cc2ccccc2)c(C)c1NC(=O)c1cc(-c2ccco2)on1,0,0,0
COC(=O)c1ccc(N2CCC(c3cc(-c4ccc(OC)cc4)n[nH]3)CC2)c([N+](=O)[O-])c1,-,11µM,-
CCN(CC)S(=O)(=O)c1cc(NC(=O)C2CC(=O)N(Cc3ccccc3)C2)ccc1Cl (stereo not drawn),-,11.2µM,-
Cc1ccccc1OCC(=O)N/N=C/c1cccc(Oc2ccc([N+](=O)[O-])cc2[N+](=O)[O-])c1,?,11µM,?
COc1ccc(Cl)cc1NC(=O)CN(C)CC(=O)Nc1c(C)n(C)n(-c2ccccc2)c1=O,-,3.5µM,-
CCOc1ccc2c(c1)c1nnc(SCC(=O)NC3CC3)nc1n2C,0,0,0
Cc1ccc(Sc2ccc(/C=N/O)cc2[N+](=O)[O-])cc1,?,11.2µM,?
CCN(CC(=O)Nc1ccccc1C(F)(F)F)C(=O)CCS(=O)(=O)c1ccc(Cl)cc1,0,0,?
COc1ccc(-c2c(C#Cc3ccsc3)c3cc(-c4cccc5[nH]ccc45)ccc3n2C)cc1,0,?,?
SMILES,VACV Venus inh,HCV inhibitor,Vaccinia mCherry
O=C(NC(=S)NNC(=O)c1cnccn1)c1ccc(F)cc1,?,14.1µM,?
Cc1nc(N)sc1-c1csc(Nc2ccc(S(N)(=O)=O)cc2)n1,-,10µM,-
COC(=O)c1ccc(NC(=O)CCc2c(C)nc3c(c(C)nn3C(C)(C)C)c2C)cc1,0,-,0
CCc1ccc(C(=O)c2cn(CC(=O)Nc3cc(C)ccc3C)c3nc(C)ccc3c2=O)cc1,0,-,0
COc1ccc(-c2csc(N(CCCN(C)C)C(=O)c3ccc(Br)cc3)n2)cc1,0,?,0
CC[C@H]1OC(=O)[C@H](C)C(=O)[C@H](C)[C@@H](O[C@@H]2O[C@H](C)C[C@H](N(C)C)[C@H]2O)[C@](C)(OC)C[C@@H](C)C(=O)[C@H](C)[C@H]2N(CCCCn3cnc(-c4cccnc4)c3)C(=O)O[C@]12C,0,-,0
NC(=O)c1cc(Br)cc(C2CCCCC2)c1O,?,?,0
CCN(CC)c1ccccc1/C=C/[n+]1ccc(CCCCI)c2ccccc21,0,-,0
Cc1ccc(-c2cc(NC(=O)CCl)n(-c3ccccc3)n2)cc1,0,?,0
O=C(Nc1cc(Cl)cc(Cl)c1)c1ccc(F)c(S(=O)(=O)NC2CCCCC2)c1,0,-,0
CCOC(=O)C1(Cc2cccc(OC)c2)CCN(Cc2cccc(O)c2)CC1,0,0,0
CCOC(=O)C[C@H]1c2ccccc2S(=O)(=O)N1c1cccc(OC)c1,0,0,0
CCN1CCN(c2ccc(NC(=O)COc3ccc(Cl)cc3C)cc2)CC1,-,10µM,-
